Source: PubChem BioAssay
Calls of active or inactive are those of the source.

Assays:
[1] = target: Albumin (Bos taurus) (UniProt P02769); test: bovine serum albumin binders on microarray, profiling panel, artefact control for SMM control protein annotation, biochemical, small-molecule microarray, Alexa647 label, 635/667 nm fluorescence (AID 1118); conditions: BSA-A647 binding, fluorescence 635 nm, higher = more signal;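 further: score merges 667 nm emission intensity and signal-to-noise per printed compound spot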
Chain of Albumin (Bos taurus) (P02769 whole entry, looked up): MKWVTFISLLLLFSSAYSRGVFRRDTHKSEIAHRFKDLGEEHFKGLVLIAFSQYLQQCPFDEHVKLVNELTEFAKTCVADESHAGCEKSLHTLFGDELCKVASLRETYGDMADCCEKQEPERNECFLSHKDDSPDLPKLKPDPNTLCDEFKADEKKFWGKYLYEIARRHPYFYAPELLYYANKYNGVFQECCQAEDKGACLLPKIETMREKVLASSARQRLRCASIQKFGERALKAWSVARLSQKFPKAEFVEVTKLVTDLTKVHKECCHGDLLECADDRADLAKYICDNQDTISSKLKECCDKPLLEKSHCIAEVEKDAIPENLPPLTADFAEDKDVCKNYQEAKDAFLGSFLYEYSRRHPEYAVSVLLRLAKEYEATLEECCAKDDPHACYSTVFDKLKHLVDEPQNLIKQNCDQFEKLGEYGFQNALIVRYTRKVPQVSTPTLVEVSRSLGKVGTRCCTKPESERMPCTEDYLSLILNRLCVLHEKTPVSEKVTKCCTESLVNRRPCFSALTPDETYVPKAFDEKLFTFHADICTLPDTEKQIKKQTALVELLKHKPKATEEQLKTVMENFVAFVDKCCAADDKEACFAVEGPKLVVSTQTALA

[2] = small-molecule microarray binders of probe aXIP, primary screen, biochemical, NeuroSMM set, 635/667 nm fluorescence (AID 1119); conditions: higher = more signal, called active from +8 up or from −8 down;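 further: probe is the protein aXip251-270 applied at 1 µg/mL to compound-printed slides; binding of probe to printed compounds measured as 667 nm fluorescence plus signal to noise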
[3] = small-molecule binders of probe aNOTCH3, primary screen, biochemical, small-molecule microarray, 635/667 nm fluorescence (AID 1120); conditions: higher = more signal;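 further: probe is a biotin-tagged antibody raised against NOTCH3 rather than NOTCH3 protein; score merges spot fluorescence near 667 nm with spot signal to noise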
[4] = small-molecule binders of probe aNOTCH2, primary screen, biochemical, small-molecule microarray, 635/667 nm fluorescence (AID 1121); conditions: higher = more signal;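 further: score merges feature fluorescence read at 667 nm with its signal to noise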
[5] = target: Carbonic anhydrase 2 (Homo sapiens) (UniProt P00918); test: CAII small-molecule binders, profiling panel, biochemical, small-molecule microarray, Alexa647-labelled CAII (AID 1122); conditions: CAII-A647 binding fluorescence, higher = more signal
[6] = COS7 lysate on small-molecule microarray, probe aHis, 635 nm (AID 1123); conditions: COS7 cell lysate, fluorescence, higher = more signal;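 further: z-score combines 667nm fluorescence intensity with signal-to-noise per printed compound spot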
[7] = compound binding in COS7 lysate, probe aLAP1, primary screen, cell lysate, small-molecule microarray (AID 1124); conditions: probe aLAP1, fluorescence, higher = more signal;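 further: lysate comes from COS7 cells expressing LAP1 and is applied at 0.3 µg/mL; score merges spot fluorescence near 667 nm with signal-to-noise over triplicate slides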
[8] = tested on: Sam68 (KHDRBS1); test: Sam68 small-molecule binders, primary screen, biochemical, small-molecule microarray, 635 nm fluorescence (AID 1125); conditions: small-molecule microarray binding, higher = more signal;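 further: score merges 667 nm channel intensity with signal to noise over triplicate slides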
[9] = tested on: Chordin-like protein 2 (CHRDL2); test: CHRDL2 small-molecule binders, primary screen, biochemical, small-molecule microarray, 635 nm fluorescence (AID 1126); conditions: small-molecule microarray binding, fluorescence 635 nm; higher = more signal;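 further: printed compound slides probed with Chrdl2 protein at 4 µg/mL for 1 h at 4 C; score merges 667 nm emission intensity with signal to noise over three replicate slides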
[10] = target: Concanavalin-A (Canavalia ensiformis) (UniProt P02866); test: ConA small-molecule binders, primary screen, artefact control for SMM control protein annotation, biochemical, small-molecule microarray, Alexa647 label, 635 nm (AID 1127); conditions: ConA-A647 binding fluorescence, higher = more signal;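 further: z combines 667 nm emission intensity with signal-to-noise across three replicate slides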
Chain of Concanavalin-A (Canavalia ensiformis) (P02866 whole entry, looked up): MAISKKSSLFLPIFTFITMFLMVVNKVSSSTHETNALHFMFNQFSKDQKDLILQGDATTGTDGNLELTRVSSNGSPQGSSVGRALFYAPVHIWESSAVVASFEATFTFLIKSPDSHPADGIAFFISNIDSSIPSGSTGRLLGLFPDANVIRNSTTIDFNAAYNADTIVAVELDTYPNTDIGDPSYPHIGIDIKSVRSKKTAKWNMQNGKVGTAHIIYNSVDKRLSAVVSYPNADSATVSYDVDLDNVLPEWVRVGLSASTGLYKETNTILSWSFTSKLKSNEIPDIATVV

[11] = anti-His antibody binders, primary screen, artefact control for SMM control protein annotation, biochemical, small-molecule microarray, 635 nm fluorescence (AID 1128); conditions: anti-His Alexa647 antibody binding, higher = more signal;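 further: score merges feature fluorescence with signal-to-noise for each printed compound spot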
[12] = tested on: Human papillomavirus type 1a E7 protein (residues 1-88); test: HPV1a E7 small-molecule binders, primary screen, biochemical, small-molecule microarray, residues 1-88, 635 nm (AID 1129); conditions: small-molecule microarray binding, fluorescence 635 nm; higher = more signal
[13] = target: Focal adhesion kinase 1 (Homo sapiens) (UniProt Q05397); test: small-molecule microarray binders of FAK, primary screen, biochemical, 635/667 nm fluorescence, BSA, DTT (AID 1130); conditions: PTK2 binding, 635 nm fluorescence, higher = more signal;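 further: composite of spot emission at 667 nm and signal to noise over triplicate slides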
Chain of Focal adhesion kinase 1 (Homo sapiens) (Q05397 whole entry, looked up): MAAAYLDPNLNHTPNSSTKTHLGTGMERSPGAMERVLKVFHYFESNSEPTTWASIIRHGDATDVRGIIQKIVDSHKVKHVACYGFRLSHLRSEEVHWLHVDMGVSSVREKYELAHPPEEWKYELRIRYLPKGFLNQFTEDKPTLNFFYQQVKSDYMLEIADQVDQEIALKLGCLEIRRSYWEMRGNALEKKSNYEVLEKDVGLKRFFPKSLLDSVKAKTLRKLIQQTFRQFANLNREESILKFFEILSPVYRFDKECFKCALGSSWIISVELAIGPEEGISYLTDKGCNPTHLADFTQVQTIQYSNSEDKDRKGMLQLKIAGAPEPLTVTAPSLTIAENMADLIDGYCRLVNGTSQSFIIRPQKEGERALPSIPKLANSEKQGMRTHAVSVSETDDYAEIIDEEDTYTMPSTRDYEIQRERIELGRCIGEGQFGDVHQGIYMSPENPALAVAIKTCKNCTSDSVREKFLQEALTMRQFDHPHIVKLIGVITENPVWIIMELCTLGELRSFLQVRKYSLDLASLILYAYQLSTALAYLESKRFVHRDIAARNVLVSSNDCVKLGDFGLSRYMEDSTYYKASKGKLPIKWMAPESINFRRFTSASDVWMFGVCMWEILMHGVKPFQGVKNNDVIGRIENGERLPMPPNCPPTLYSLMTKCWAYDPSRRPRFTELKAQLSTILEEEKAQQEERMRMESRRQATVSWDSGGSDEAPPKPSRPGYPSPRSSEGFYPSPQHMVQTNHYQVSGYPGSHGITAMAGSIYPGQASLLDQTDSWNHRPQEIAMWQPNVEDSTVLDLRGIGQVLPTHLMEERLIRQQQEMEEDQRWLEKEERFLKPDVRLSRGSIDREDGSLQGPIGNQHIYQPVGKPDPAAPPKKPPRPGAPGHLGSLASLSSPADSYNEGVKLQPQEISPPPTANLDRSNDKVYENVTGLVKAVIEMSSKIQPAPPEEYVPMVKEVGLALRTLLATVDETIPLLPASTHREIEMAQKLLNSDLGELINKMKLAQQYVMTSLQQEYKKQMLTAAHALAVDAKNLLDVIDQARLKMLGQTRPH

[14] = tested on: Fibrinogen (Alexa647-labelled); test: fibrinogen binders on compound microarrays, profiling panel, artefact control for SMM control-protein annotation, biochemical, small-molecule microarray, 635/667 nm fluorescence (AID 1131); conditions: fibrinogen-A647 binding fluorescence, higher = more signal;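 further: z-score merges 667 nm fluorescence with per-spot signal-to-noise over triplicate slides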
[15] = target: Follistatin (Homo sapiens) (UniProt P19883); test: follistatin binders on small-molecule microarrays, primary screen, biochemical, small-molecule microarray, 635/667 nm fluorescence (AID 1132); conditions: FST binding, 635 nm fluorescence, higher = more signal
Chain of Follistatin (Homo sapiens) (P19883 whole entry, looked up): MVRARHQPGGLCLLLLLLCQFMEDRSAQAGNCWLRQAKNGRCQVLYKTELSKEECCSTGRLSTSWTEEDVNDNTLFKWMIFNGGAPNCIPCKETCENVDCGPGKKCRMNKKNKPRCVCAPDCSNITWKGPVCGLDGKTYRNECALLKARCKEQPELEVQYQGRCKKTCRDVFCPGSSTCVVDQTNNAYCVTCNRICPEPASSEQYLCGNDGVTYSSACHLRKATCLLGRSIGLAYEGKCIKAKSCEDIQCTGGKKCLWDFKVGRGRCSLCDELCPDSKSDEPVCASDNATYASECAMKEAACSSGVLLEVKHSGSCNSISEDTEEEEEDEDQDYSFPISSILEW

[16] = target: Fibroblast growth factor 2 (Homo sapiens) (UniProt P09038); test: FGF2 binders on small-molecule microarrays, primary screen, biochemical, small-molecule microarray, 635/667 nm fluorescence (AID 1133); conditions: small-molecule microarray binding, FGF2, fluorescence 635/667; higher = more signal
Chain of Fibroblast growth factor 2 (Homo sapiens) (P09038 whole entry, looked up): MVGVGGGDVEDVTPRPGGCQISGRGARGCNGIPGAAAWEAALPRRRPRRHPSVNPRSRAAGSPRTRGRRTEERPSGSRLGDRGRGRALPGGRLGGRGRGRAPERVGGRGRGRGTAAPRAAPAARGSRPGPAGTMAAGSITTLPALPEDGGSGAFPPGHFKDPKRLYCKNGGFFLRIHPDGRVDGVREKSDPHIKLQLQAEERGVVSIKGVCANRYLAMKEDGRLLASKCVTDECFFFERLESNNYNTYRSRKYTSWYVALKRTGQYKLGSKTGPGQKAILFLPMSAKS

[17] = mitochondrial membrane potential change in A549 cells, profiling panel, cell-based, JC-1 fluorescence, basal, 24 h, 100 nL (AID 1138); conditions: higher = more signal;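 further: A549 lung adenocarcinoma cells under basal conditions with no added stimulus; test concentration not given here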
[18] = tested on: Lefty1; test: Lefty1 binders on small-molecule microarrays, primary screen, biochemical, small-molecule microarray, 635/667 nm fluorescence (AID 1139); conditions: small-molecule microarray binding, fluorescence 635/667; higher = more signal
[19] = tested on: wheat germ agglutinin (Triticum aestivum), Alexa647-labelled; test: wheat germ agglutinin binders on compound microarrays, profiling panel, artefact control for SMM control-protein annotation, biochemical, small-molecule microarray, 635/667 nm fluorescence (AID 1140); conditions: WGA-A647 binding, 635 nm fluorescence, higher = more signal;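 further: score merges 667 nm feature emission with signal to noise over triplicate slides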
[20] = target: Luciferin 4-monooxygenase (Photinus pyralis) (UniProt P08659); test: firefly luciferase enzyme inhibitors, primary screen, biochemical, luminescence, purified enzyme, 2006 set (AID 1141); conditions: SteadyGlo luminescence, 30 min, higher = more signal, called active from +8 up or from −8 down;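 further: cell-free assay with purified firefly luciferase at 100 ng per well in PBS; test concentration not given here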
Chain of Luciferin 4-monooxygenase (Photinus pyralis) (P08659 whole entry, looked up): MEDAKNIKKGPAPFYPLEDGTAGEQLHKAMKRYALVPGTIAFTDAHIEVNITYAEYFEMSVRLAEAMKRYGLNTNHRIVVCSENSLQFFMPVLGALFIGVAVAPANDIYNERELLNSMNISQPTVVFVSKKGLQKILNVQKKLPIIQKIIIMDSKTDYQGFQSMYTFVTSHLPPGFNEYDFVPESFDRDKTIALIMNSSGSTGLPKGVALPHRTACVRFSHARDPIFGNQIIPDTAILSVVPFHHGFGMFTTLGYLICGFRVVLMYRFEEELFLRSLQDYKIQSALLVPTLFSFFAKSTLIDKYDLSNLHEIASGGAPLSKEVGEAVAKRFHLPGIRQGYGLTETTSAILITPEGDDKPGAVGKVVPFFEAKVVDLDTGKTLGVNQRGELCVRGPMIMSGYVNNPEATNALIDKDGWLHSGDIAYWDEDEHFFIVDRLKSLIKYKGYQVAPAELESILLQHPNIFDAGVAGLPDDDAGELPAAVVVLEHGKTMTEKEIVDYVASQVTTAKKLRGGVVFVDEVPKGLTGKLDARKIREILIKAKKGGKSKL

COc1ccc([Si](C)(C)[C@H]2[C@H](CC(=O)N3Cc4ccccc4C[C@H]3CO)O[C@@]3(C(=O)N(C)c4ccccc43)[C@@H]2C)cc1
composite z-score [1]: 0.656 | composite Z-score [2]: 0.673 (inactive) | composite z-score [3]: 0.163 | composite z-score [4]: -0.11 | composite z-score [5]: 0.686 | composite z-score [6]: 1.89 | composite z-score [7]: 0.941 | composite z-score [8]: 1.28 | composite z-score [9]: 1.37 | composite z-score [10]: 1.01 | composite z-score [11]: 1.45 | composite z-score [12]: 1.19 | composite z-score [13]: 0.333 | composite z-score [14]: 0.945 | composite z-score [15]: 1.52 | composite z-score [16]: 1.24 | z-score [17]: 0.206 | composite z-score [18]: 1.58 | composite z-score [19]: 0.938 | z-score [20]: -0.243 (inactive)

CC(C)N1C(=O)c2ccccc2[C@](C)(C(=O)NCC(F)(F)F)[C@@H]1c1ccc(CO)cc1
composite z-score [1]: -0.267 | composite Z-score [2]: -0.415 (inactive) | composite z-score [3]: -0.407 | composite z-score [4]: 0.0344 | composite z-score [5]: 0.852 | composite z-score [6]: 2.55 | composite z-score [7]: 1.14 | composite z-score [8]: -0.701 | composite z-score [9]: -0.912 | composite z-score [10]: -1.22 | composite z-score [11]: -0.851 | composite z-score [12]: -0.432 | composite z-score [13]: -0.749 | composite z-score [14]: -1.07 | composite z-score [15]: -1.02 | composite z-score [16]: -0.337 | z-score [17]: 0.607 | composite z-score [18]: -1.5 | composite z-score [19]: 0.594 | z-score [20]: -1.17 (inactive)

CN1C(=O)C2C(C3CC3)C=C3CN(Cc4cccc(Cl)c4)[C@@H]([C@@H](O)Cc4ccccc4)C3C2C1=O (stereo not given in full)
composite z-score [1]: 0.363 | composite Z-score [2]: 0.996 (inactive) | composite z-score [3]: 0.147 | composite z-score [4]: -0.104 | composite z-score [5]: 0.225 | composite z-score [6]: 1.17 | composite z-score [7]: -0.0531 | composite z-score [8]: 1.3 | composite z-score [9]: 0.231 | composite z-score [10]: 1.06 | composite z-score [11]: 0.162 | composite z-score [12]: 1.18 | composite z-score [13]: 1.09 | composite z-score [14]: 0.862 | composite z-score [15]: 0.662 | composite z-score [16]: 0.845 | z-score [17]: 1.35 | composite z-score [18]: 1.45 | composite z-score [19]: 0.344 | z-score [20]: -0.785 (inactive)

C=CCC(OC(C)=O)[C@@H]1[C@@H](N(Cc2cc3ccccc3o2)C(=O)Cc2ccc(OC)cc2)c2cc(OCCCO)ccc2N1C(=O)c1ccc2ccccc2n1 (stereo not given in full)
composite z-score [1]: 0.277 | composite Z-score [2]: -0.0847 (inactive) | composite z-score [3]: 0.0642 | composite z-score [4]: -0.0303 | composite z-score [5]: -0.0176 | composite z-score [6]: 0.361 | composite z-score [7]: -0.156 | composite z-score [8]: -0.11 | composite z-score [9]: 0.498 | composite z-score [10]: 0.0557 | composite z-score [11]: 0.264 | composite z-score [12]: -0.314 | composite z-score [13]: 0.138 | composite z-score [14]: 0.301 | composite z-score [15]: 0.654 | composite z-score [16]: 0.0376 | z-score [17]: -0.194 | composite z-score [18]: 0.0249 | composite z-score [19]: -0.0063 | z-score [20]: -0.219 (inactive)

NC(=O)NCC#Cc1ccc2c(c1)[C@]1(C(=O)N2)[C@H](c2ccc(OCCO)cc2)N2[C@H](c3ccccc3)[C@H](c3ccccc3)OC(=O)[C@H]2[C@@H]1C(=O)O
composite z-score [1]: 0.544 | composite Z-score [2]: 0.196 (inactive) | composite z-score [3]: -0.0918 | composite z-score [4]: -0.132 | composite z-score [5]: 0.256 | composite z-score [6]: 0.157 | composite z-score [7]: -0.23 | composite z-score [8]: -0.761 | composite z-score [9]: -0.736 | composite z-score [10]: 1.04 | composite z-score [11]: 1.21 | composite z-score [12]: -1.59 | composite z-score [13]: -0.333 | composite z-score [14]: 0.755 | composite z-score [15]: -0.044 | composite z-score [16]: -0.498 | z-score [17]: -1.15 | composite z-score [18]: -0.601 | composite z-score [19]: 1.22 | z-score [20]: -1.6 (inactive)

CC(C)C[C@@H]1NC(=O)[C@@]23C(=O)N[C@@H](Cc4ccccc4)C2[C@H](C)[C@@]2(C)O[C@H]2C3/C=C/C/C=C\CNC(=O)CNC1=O (stereo not given in full)
composite z-score [1]: 0.0829 | composite Z-score [2]: -0.568 (inactive) | composite z-score [3]: -0.0869 | composite z-score [4]: -0.14 | composite z-score [5]: 0.719 | composite z-score [6]: 0.283 | composite z-score [7]: 0.0471 | composite z-score [8]: 0.613 | composite z-score [9]: 0.322 | composite z-score [10]: 0.423 | composite z-score [11]: 0.256 | composite z-score [12]: 0.088 | composite z-score [13]: -0.0353 | composite z-score [14]: 0.177 | composite z-score [15]: 0.929 | composite z-score [16]: 0.766 | z-score [17]: -0.0173 | composite z-score [18]: 0.938 | composite z-score [19]: 0.375 | z-score [20]: -0.321 (inactive)

COCCCNC(=O)[C@@]1(CCC(=O)OC(C)(C)C)COC(c2ccc(OCCCO)cc2)=N1
composite z-score [1]: 0.483 | composite Z-score [2]: 0.507 (inactive) | composite z-score [3]: 0.133 | composite z-score [4]: -0.0485 | composite z-score [5]: 0.619 | composite z-score [6]: 3 | composite z-score [7]: 0.504 | composite z-score [8]: 1.28 | composite z-score [9]: -0.42 | composite z-score [10]: 0.286 | composite z-score [11]: 0.839 | composite z-score [12]: 1.27 | composite z-score [13]: 0.403 | composite z-score [14]: 1.04 | composite z-score [15]: 0.636 | composite z-score [16]: 0.502 | z-score [17]: -0.274 | composite z-score [18]: -0.322 | composite z-score [19]: 0.386 | z-score [20]: 0.75 (inactive)

CC1CC/C=C\[C@H]2OC34C=CCN(Cn5nnc6ccccc65)C(=O)[C@H]3N(CCCCCCO)C(=O)[C@@H]4C2C(=O)O1 (stereo not given in full)
composite z-score [1]: -0.252 | composite Z-score [2]: 0.347 (inactive) | composite z-score [3]: -0.427 | composite z-score [4]: -0.214 | composite z-score [5]: 0.398 | composite z-score [6]: -0.0339 | composite z-score [7]: 0.523 | composite z-score [8]: -0.682 | composite z-score [9]: -1.25 | composite z-score [10]: 0.257 | composite z-score [11]: 0.965 | composite z-score [12]: -0.506 | composite z-score [13]: -0.121 | composite z-score [14]: -0.627 | composite z-score [15]: -1.45 | composite z-score [16]: -1.09 | z-score [17]: 0.966 | composite z-score [18]: -0.654 | composite z-score [19]: -0.435 | z-score [20]: 0.152 (inactive)

COc1cc(C(O)C2C=CC3C(=O)N(c4ccccc4)C(=O)C3N2Nc2ccccc2)cc(OC)c1OC (stereo not given)
composite z-score [1]: 0.993 | composite Z-score [2]: 0.328 (inactive) | composite z-score [3]: 0.416 | composite z-score [4]: -0.0742 | composite z-score [5]: 0.573 | composite z-score [6]: 2.89 | composite z-score [7]: 0.496 | composite z-score [8]: 1.31 | composite z-score [9]: -0.872 | composite z-score [10]: 1.15 | composite z-score [11]: 1.04 | composite z-score [12]: 1.21 | composite z-score [13]: 0.655 | composite z-score [14]: 1 | composite z-score [15]: 1.14 | composite z-score [16]: -0.085 | z-score [17]: -0.193 | composite z-score [18]: -0.383 | composite z-score [19]: 1.24 | z-score [20]: -0.171 (inactive)

COC(=O)C(CC#Cc1ccc2c(c1)[C@]1(C(=O)N2)[C@H](c2ccccc2OCCO)N2[C@H](c3ccccc3)[C@H](c3ccccc3)OC(=O)[C@H]2[C@@H]1C(=O)N1CCc2cc(OC)c(OC)cc2C1)C(=O)OC
composite z-score [1]: 0.185 | composite Z-score [2]: 0.0296 (inactive) | composite z-score [3]: 0.172 | composite z-score [4]: -0.14 | composite z-score [5]: 0.661 | composite z-score [6]: 1.19 | composite z-score [7]: 0.653 | composite z-score [8]: 1.29 | composite z-score [9]: 0.618 | composite z-score [10]: 0.914 | composite z-score [11]: 1.3 | composite z-score [12]: 1.21 | composite z-score [13]: 0.317 | composite z-score [14]: 0.601 | composite z-score [15]: 1.32 | composite z-score [16]: 0.667 | z-score [17]: -0.668 | composite z-score [18]: 0.896 | composite z-score [19]: 0.28 | z-score [20]: -0.242 (inactive)
